Reference: PubChem BioAssay (NCI)
About 83,000 compounds went through this panel and 20% of them were active in at least one assay; those are over-represented in the sample as a whole.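 For each line, cells grew in 96-well plates with the test compound present at a single concentration for 48 hours.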 Unmarked numbers belong to inactive results. Calls of active or inactive are those of the source. How the source made its calls: active means growth percent below 10; inactive means the rest.

What follows are compounds tested on HS 578T breast (assay: NCI-60 one-dose screen, 48 h (100 = growth as untreated, 0 = no growth, -100 = all killed)). Conditions: 10 µM unless noted.
O=C(Cn1c2ccccc2c2ccncc21)N/N=C/c1c[nH]c2ccccc12 was tested, and the growth was 53.2%. Compound CC1(C)CC(=O)C2=C(C1)OC1=C(C(=O)CC(C)(C)C1)C2c1ccc(OCc2cn(-c3ccc(F)cc3F)nn2)cc1 has a growth of 96.2%. Work on c1ccc2c(c1)Oc1cccnc1-n1nccc1-2 yielded a growth of 90.1%. With NC(=NCCCOc1ccc(F)cc1)Nc1ccc(Cl)c(Cl)c1 the growth was 65.7%. Compound O=C1OC(N(Cc2ccc(Cl)cc2)c2ccccc2)c2ccccc21 (stereo not drawn) has a growth of 108%. Compound O=C(Nc1cccc([N+](=O)[O-])c1)Nc1cccc([N+](=O)[O-])c1 has a growth of 94.6%. In the case of CCOc1ccc(-n2c(-c3cc(OC)c(OC)c(OC)c3)nnc2-c2ccc(OC)cc2N)cc1, the growth is reported as 77.7%. In the case of CC(=O)CC/C=C(\C)[C@H](O)[C@H](C)C(=O)O[C@H]1C[C@H](C)C=C2C=C[C@@]3(C)O[C@@H](O)CC(=O)[C@]3(C)[C@H]21, the growth is reported as -10.1% (active). Compound Cc1cccc[n+]1CCC[n+]1ccccc1C has a growth of 109%. With C#CC(=O)/C=C/CCCCCCC#CC(=O)CCC(=O)C#CCCCCCC/C=C/C(=O)C#C the growth was 47%. Work on COc1ccc2c(c1)OC(N)=C(C#N)C2c1ccc(F)cc1 (stereo not drawn) yielded a growth of 18.8%. In the case of CC1=C2C(=C[C@@](C)(CO)[C@@H]2OC(=O)N(C)CCN(C)C(=O)OC(C)(C)C)C(=O)[C@](C)(O)C12CC2, the growth is reported as 93.9%. In the case of COc1ccc2c(-c3ccc(F)cc3)c(C#N)c(=NC(C)=O)oc2c1, the growth is reported as 42.9%. Compound CC(C)(C)OC(=O)NCc1cccc(N=C=S)c1 has a growth of 66.1%. In the case of CN(C)CCS(=O)(=O)Nc1cc(-c2ccc3ncnc(Nc4ccc(F)c(Cl)c4)c3c2)cnc1Cl, the growth is reported as -7.53% (active). Compound C=C1C(=O)O[C@H]2[C@H]1CC/C(COC(=O)c1ccc(Cl)nc1)=C\CC[C@@]1(C)O[C@@H]21 has a growth of 61.2%. Work on C=CC(=O)NC(=O)Nc1ccccc1Cl yielded a growth of 96.8%. Work on Nc1nc(-c2cc3c(cc2Cl)NC(=O)/C3=C/c2ccc(Cl)cc2)cs1 yielded a growth of 48.1%. COc1cc2ncn3c(=O)c4c5c(sc4nc3c2cc1OC)CCCCC5 gave a growth of 99.7%. For CCn1cc(C(=O)O)c(=O)c2cc(F)c(N3CCN(CC(=O)Nc4ccc(C(C)=O)cc4)CC3)cc21, the growth was 101%. With CCNC(=O)Oc1ccc(/C(=C(/CC)Cc2ccccc2)c2ccc(OCCN3CCOCC3)cc2)cc1 the growth was 62.5%. In the case of CCCCCCCCCCCCCCCCNc1ccccc1, the growth is reported as 108%. With CC(/C=C/C=C(\C)[C@H](O)[C@H](C)C(=O)O[C@H]1C[C@H](C)C=C2C=C[C@@]3(C)O[C@@H](O)CC(=O)[C@]3(C)[C@H]21)=C\C=C\C(=O)O the growth was -3.26% (active). In the case of COc1ccc2c(c1)OC(N(C(C)=O)C(C)=O)=C(C#N)C2c1ccc(F)cc1 (stereo not drawn), the growth is reported as 23.6%. N#Cc1c(N)nc(Cl)c(C#N)c1C(=O)c1ccccc1 was tested, and the growth was 71%. CCCCCCCC(=O)SCC/C=C/[C@@H]1CC(=O)NCc2nc(cs2)C2=N[C@@](C)(CS2)C(=O)N[C@@H](C(C)C)C(=O)N1 was tested, and the growth was 11.5%. In the case of COC(=O)c1ccc2c(c1)Oc1ccc(Cl)cc1-c1cc(C)nn1-2, the growth is reported as 55.1%. For Nc1n[nH]c2cccc(C#Cc3cccc(NC(=O)c4cccc(C(F)(F)F)c4)c3)c12, the growth was -0.652% (active). For Cc1ccc(NC(=O)CN2CCOCC2)cc1Cl, the growth was 98.7%. For C=C1C(=O)O[C@H]2[C@H]1CC/C(COC(=O)c1ccc(C#N)cc1)=C\CC[C@@]1(C)O[C@@H]21, the growth was 70%. With C=CC(C)(O)CCC1C(=C)CCC2C(C)(C)CCCC12C (stereo not drawn) the growth was 113%. CCOC(=O)c1noc2c1CCc1cn(Cc3cc(OC)cc(OC)c3)cc1-2 showed a growth of 99.7%. For Nc1nc(Nc2ccc(OCc3cccc(F)c3)cc2)c2c(n1)[nH]c1ccc(O)cc12, the growth was -21.9% (active). Compound C#C[C@@]1(O)[C@@H](CO)O[C@@H](n2cc(Br)c3c(Cl)ccnc32)[C@@H]1O has a growth of 40.9%. C=C1C(=O)O[C@H]2[C@H]1CC/C(CNC(=O)/C1=C/CC[C@@]3(C)O[C@H]3[C@H]3OC(=O)C(=C)[C@@H]3CC1)=C\CC[C@@]1(C)O[C@@H]21 showed a growth of 112%. COc1ccc(N)c(S)c1 was tested, and the growth was 102%. With C=CC(=O)Nc1cccc(Nc2nc(Nc3ccc(OCCOC(F)F)cc3)ncc2F)c1 the growth was 23.4%. O=C(c1ccccc1)[C@H]1[C@@H]2CCCN2[C@]2(C(=O)Nc3ccc(F)cc32)[C@]12C(=O)Nc1ccccc12 was tested, and the growth was 96.1%.
